Results from PubChem BioAssay AID1454 (National Center for Advancing Translational Sciences (NCATS), 2008).
Hit rate of the full screen: of about 130,000 compounds, about 550 (0.42%) were called active. About 4% were inconclusive and are not listed. This is one part of a sample in which actives are shown more often than they occur. A number with no mark means an inactive call. Calls come from the whole dose curve; as a rule, active = well fitted inhibition curve with a large enough effect; inconclusive = small, poorly fitted or top-dose-only effect, or effect the other way; inactive = flat fitted curve, though single readings scatter.

Test: qHTS Assay for Inhibitors of the ERK Signaling Pathway using a Homogeneous Screening Assay; Stimulation with EGF; note: nearly all actives have a fitted effect of over 55% in size
Settings: HEK293-V1b, EGF-stimulated phospho-ERK AlphaScreen; series mostly up to 11.5 µM; activity change, negative = inhibition: at the top concentration
Text: NIH Chemical Genomics Center [NCGC]
NIH Molecular Libraries Screening Centers Network [MLSCN]
Assay Submitter (PI): Dr. Wei Zheng, NCGC/NIH
The Ras/extracellular-signal-regulated kinase (ERK) mitogen activated protein (MAP) kinase signaling pathway (ERK1/2 cascade) plays a key role in transmitting signals from the cell surface to the nucleus (Nishida and Gotoh 1993; Chang and Karin, 2001). The cascade is initiated by the small G-protein Ras, which recruits Raf from the cytosol, where activation occurs. Alternatively, this pathway can be activated by elevating intracellular cAMP, or by activation of a receptor tyrosine kinase as epidermal growth factor receptor.
Activation of the ERK pathway is essential in increased cell division and cell survival. Sustained and constitutive activation of the ERK pathway, however, has been linked to uncontrolled cell proliferation, increased cell survival, and tumor progression. Thus, the ERK has been as an attractive target for cancer chemotherapy in the past few years (Sebolt-Leopold and Herrera, 2004). Given its physiological and pathological importance, assessment of ERK phosphorylation has been broadly performed in both basic research and drug discovery. Most assays for the measurement of ERK phosphorylation use the antibody-based detection methods, such as western blot and ELISA. These assays require multiple reagent additions with cell wash steps and are not suitable for high throughout screening.
The current cell-based ERK phosphorylation assay was performed using AlphaScreen platform. AlphaScreen is a two bead-based proximity-dependent chemical energy transfer luminescent assay platform. The assay reagents (ERK SureFire(TM) kit) were supplied from TGR BioSciences (Australia). In the presence of specific antibodies, phosphorylated ERK will bring "donor" and "acceptor" beads to a proximity range (<200 nm), and subsequently lead a chemical luminescent reaction upon exciting donor beads with 680 nm laser. To exclude the assay-related false positives, we used a biotinylated rabbit IgG to perform counter-screen. The biotinylated antibody mimics the phosphorylated ERK1/2 for bringing streptavidin coated beads and protein-A coated beads to a proximity range for the AlphaScreen detection.
NCGC Assay Protocol Summary:
HEK293 cells stably expressing type-1 vasopressin receptor (V1b) were maintained in DMEM medium (Invitrogen, Carlsbad, CA) at 37C under a humidified atmosphere containing 5% CO2 and 95% air. The medium contained 10% FBS, 2 mM L-glutamine, non-essential amino acid, pyruvate and 50 U/ml penicillin and 50 ug/ml streptomycin (Invitrogen). The aliquots of frozen cells were stored at -135C and used for the compound screening. All compounds were screened as titrations from 0.6 nM to 46 uM final concentration. Epidermal growth factor (EGF) was used to stimulate the ERK phosphorylation pathway. The ERK phosphorylation in cells was determined using an AlphaScreen assay kit provided by […]. Data were normalized to the controls for basal activity (DMSO only) and 100% activation (25 nM EGF). AC50 values were determined from concentration-response data modeled with the standard Hill equation.
(1) Seed 4 ul/well of resuspended frozen HEK293 cells containing 2000 cells in white 1536-well plates for overnight with 1% FBS at 37C under a humidified atmosphere containing 5% CO2 and 95% air.
(2) Add 23 nL compounds in DMSO solution. The final titration was 0.6 nM to 46 uM.
(3) Incubate at 37C for 30 min.
(4) Dispense 0.5uL EGF (25 nM in final)
(5) Incubate at 37C for 5 min.
(6) Dispense 0.5uL of 1:2 diluted 5x lysis buffer.
(7) Incubate at 37C for 10 min.
(8) Dispense 1.5uL of mixture of activation buffer and reaction buffer with AlphaScreen beads (streptavidin donor beads and protein-A acceptor beads, 10 ng/well for each).
(9) Incubate at room temperature for 5 hr.
(10) Detect the assay plate in an EnVision plate reader (PerkinElmer) using the AlphaScreen detection mode.
[…]
Potency is the fitted concentration of half-maximal effect.

| SMILES | activity change, negative = inhibition | Potency |
| --- | --- | --- |
| Cc1[nH]n(C)c(=O)c1N=Nc1ccc(S(C)(=O)=O)cc1 | -9.46% [at 57.5 µM] |  |
| O=C(Cn1cnc2ccccc2c1=O)Nc1cccc(S(=O)(=O)N2CCCCC2)c1 | 14.9% [at 57.5 µM] |  |
| N#C/C(=C/c1ccc(N2CCOCC2)o1)C(=O)N1CCOCC1 | 11.4% |  |
| O=C(CSc1nncs1)NC1CCCc2ccccc21 (stereo unspecified) | -7% |  |
| Cc1ccc(/C=N/NC(=S)Nc2cccc(S(=O)(=O)N(C)C)c2)o1 | 7.91% [at 57.5 µM] |  |
| CCCc1nc2c(c(=O)c3ccccc3n2C)c(=O)n1-c1cc(C)cc(C)c1 | 2.8% [at 57.5 µM] |  |
| NS(=O)(=O)c1cccc(NC(=O)CSc2nc3ccccc3n2-c2ccccc2)c1 | -7.08% |  |
| COc1ccc(C(=O)N/N=C2\CCS(=O)(=O)c3ccc(F)cc32)cc1OC | -0.3% [at 57.5 µM] |  |
| CCCn1nc(Oc2nc(NC(C)C)nc(N(C)C)n2)ccc1=O | -6.22% |  |
| Cn1nnc(NC(=S)NC(=O)c2ccccc2)n1 | -2.19% [at 57.5 µM] |  |
| NS(=O)(=O)c1ccc(NC(=O)COC(=O)c2ccco2)cc1 | 10.8% |  |
| COC(=O)C1=C(N)Oc2cc(C)[nH]c(=O)c2C1c1ccc(Cl)cc1 (stereo unspecified) | -16.6% [at 57.5 µM] |  |
| COC(=O)c1ccccc1NC(=S)NC(=O)c1ccccc1F | -0.514% |  |
| COCC1CCCN(Cc2nc(-c3ccc4c(c3)OCO4)no2)C1 (stereo unspecified) | 2.16% |  |
| COCCN(CCOC)C(=S)Nc1ccccc1Cl | 24.8% |  |
| O=C(O)c1cccnc1Sc1ncnc2sc3c(c12)CCC3 | -13.3% [at 57.5 µM] |  |
| CC(=O)c1cccc(NC(=O)[C@@H](NC(N)=O)C(C)C)c1 | -0.0389% |  |
| O=C(O)c1ccc(/C=N/Nc2nc(N3CCCCC3)nc(N3CCCCC3)n2)cc1 | -5.89% [at 57.5 µM] |  |
| Fc1ccc(-c2csc(-c3ccc(C4SCCS4)cc3)n2)cc1F | -5.85% [at 57.5 µM] |  |

| SMILES | activity change, negative = inhibition | Potency |
| --- | --- | --- |
| O=C(/C=C/c1ccc2c(c1)OCO2)NCc1cn2cc(Cl)ccc2n1 | -5.35% |  |
| OCCC1CN(Cc2ccc3nsnc3c2)CCN1C1CCCCC1 (stereo unspecified) | -6.33% [at 57.5 µM] |  |
| Cc1noc(C)c1COC(=O)COc1ccc(-c2ccccc2)cc1 | 3.01% [at 57.5 µM] |  |
| CCOC(=O)c1ccccc1NS(=O)(=O)c1ccc(OC)cc1 | 12.6% |  |
| COc1ccc(-n2cnnc2SCC(=O)Nc2cccc([N+](=O)[O-])c2)cc1 | 4.62% |  |
| O=C(NNC(=O)c1cnccc1C(F)(F)F)c1ccc(Cl)cc1 | -8.71% [at 57.5 µM] |  |
| O=C(NCC(=O)N(CC1CCCO1)C(C(=O)NC1CCCCC1)c1ccccc1)c1ccco1 (stereo unspecified) | -4.65% |  |
| COc1ccc(NC(=S)NCCNC(C)=O)cc1 | -28.6% |  |
| CN(Cc1nc(-c2cnccn2)no1)Cc1n[nH]c2c1CCCCC2 | 3.06% [at 57.5 µM] |  |
| COC(=O)Cc1ccc(Oc2ncc(C(F)(F)F)cc2Cl)cc1 | 1.69% |  |
| Cc1c(Cc2ccccc2)c(=O)oc2cc(OCC(N)=O)ccc12 | -6.39% |  |
| COc1cc(OC)cc(-c2nnc(SCC(=O)Nc3ccc(C(=O)O)cc3)s2)c1 | -1.87% |  |
| CCOC(=O)N1CCN(CC(=O)Nc2ccc(F)cc2)CC1 | 11.2% |  |
| O=C(NC(=S)NC1CCSC1=O)c1ccccc1F (stereo unspecified) |  | 20 µM (active) |
| CC1(C)OC(=O)C(=CSc2ccc(C(C)(C)C)cc2)C(=O)O1 | -2.11% |  |
| COc1ccc(NC(=O)N2CCC(Cc3ccccc3)CC2)cc1 | -15.1% |  |
| CCOc1ccc(-c2nc(N)ncc2-c2ccccc2OC)c(O)c1 | -12.6% [at 57.5 µM] |  |
| O=C(COC(=O)c1ccc(S(=O)(=O)Nc2ccccc2)cc1)NCC1CCCO1 (stereo unspecified) | 12.7% [at 57.5 µM] |  |
| COc1cccc(N2CC(C(=O)Nc3c(C)cccc3C)CC2=O)c1 (stereo unspecified) | -8.02% |  |

| SMILES | activity change, negative = inhibition | Potency |
| --- | --- | --- |
| O=C(CN1CCCCC1)Nc1ccccc1Cl | -9.35% |  |
| O=C(NCc1cccs1)c1cc(-c2ccccn2)nc2ccc(Br)cc12 | 8.18% |  |
| COCCCNC(=S)N(Cc1ccccc1)Cc1ccc(F)cc1 | 0.532% |  |
| O=C(/C=C/c1ccc(Cl)c([N+](=O)[O-])c1)c1ccc(O)cc1 | 2.12% [at 57.5 µM] |  |
| CCNC(=O)CC1C(=O)N(c2ccc(F)cc2)C(=O)N1Cc1cccs1 (stereo unspecified) | -4.27% |  |
| OCCCNc1nccc(-c2cc(Nc3cccc(Cl)c3)ncn2)n1 |  | 22.4 µM (active) |
| CC(=O)Nc1ccc(-c2csc(NC(=O)Nc3ccccc3)n2)cc1 |  | 25.1 µM (active) |
| CN(C)S(=O)(=O)c1ccc(Cl)c(NC(=O)COC(=O)CC(NC(N)=O)c2ccc(Cl)cc2)c1 (stereo unspecified) | 9.73% [at 57.5 µM] |  |
| COc1cccc(CNC(=O)CCC2CCCN(C(=O)c3ccoc3C)C2)c1 (stereo unspecified) | -3.88% |  |
| CC(C)(C)c1cc(P(=O)(c2ccccc2)c2ccccc2)ccc1O | 8.91% [at 57.5 µM] |  |
| COc1ccc(OC)c(NC(=O)N[C@H](Cc2ccccc2)C(=O)NN)c1 | 2.4% [at 57.5 µM] |  |
| N#C/C(=C/c1ccc(-c2ccccc2[N+](=O)[O-])o1)C(=O)NCCN1CCCCC1 | -4.68% [at 57.5 µM] |  |
| N#C/C(=C\C1=C(N2CCOCC2)C(=C\c2ccccc2)/CC1)C(=O)Nc1ccccc1F |  | 7.08 µM (active) |
| CC(=O)Nc1ccc(-c2csc(NC=C3C(=O)OC(C)(C)OC3=O)n2)cc1 | -2.25% |  |
| CN(C)c1cc2c(Nc3ccc4c(cnn4Cc4ccccc4)c3)ncnc2cn1 |  | 2.82 µM (active) |
| COc1ccc(NC(=S)NCCN2CCC(C)CC2)cc1 | 23.5% |  |
| CC1(C)CC(=O)C(CC(=O)N2CCC(Cc3ccccc3)CC2)C(=O)C1 | 1.38% |  |
| CN(CCc1cn[nH]c1)C(=O)CC1C(=O)NCCN1Cc1cccc(Oc2ccccc2)c1 (stereo unspecified) | -15.3% |  |
